Shown are actives, neighbours in structure and some others; about 2.9% of the full set was active somewhere.
MITF TRPM1 inh: reduces MITF-dependent TRPM1 promoter luciferase signal | SK-MEL-5 TRPM1 promoter luciferase, 24 h | inhibition, % at 12.5 µM | 330,000 tested, 0.83% active;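 active means mean inhibition across replicates of 60% or more, whatever share of single replicates reaches that level; inconclusive means some that reach 60%, reason not given; inactive means mean inhibition across replicates below 60%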
Wnt bcat act: activators of Wnt/beta-catenin signaling; Wnt/beta-catenin reporter cell assay, activator, plate reader; activation, % at 9.35 µM; 300,000 tested, 1.2% active; AID 743398; in the data active means activation above about 30%, passing the limit was not always enough; inconclusive means no clear call, values can overlap the other calls;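 further: 0% = neutral control wells and 100% = positive control wells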
MITF TRPM1 HTS: increases MITF-driven TRPM1 promoter luciferase signal; activation, % at 12.5 µM; 300,000 tested, 0.75% active; AID 588334; SK-MEL-5 TRPM1-promoter luciferase, 24 h; % of positive control, neutral wells = 0;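 active means mean activation of at least 80% with every replicate also reaching 80%; inconclusive means mean reaches 80% but some replicate falls short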;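 further: 0% = neutral control wells and 100% = parthenolide positive control wells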
PfHsp90 set2: growth inhibition of yeast expressing Plasmodium Hsp90; S. cerevisiae expressing PfHsp90, BacTiter-Glo ATP, 48 h; yeast lacking PDR1 and PDR3 efflux regulators; inhibition, % at 9.4 µM; 310,000 tested, 0.32% active; AID 504621;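 active means every replicate shows inhibition above about 80%, whatever the replicate mean, limit read from the data; inconclusive means mean inhibition reaches the set limit but some replicate falls short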;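 further: 0% = DMSO neutral controls and 100% = 20 µM radicicol positive controls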
NSD2 HMT inh: blocks human histone methyltransferase NSD2. O96028. NSD2 peptide methylation, AlphaScreen, 120 min. inhibition, % at 12.5 µM. 310,000 tested, 0.54% active. AID 743445; in the data active means inhibition above about 50%
N-glyco inh: N-linked glycosylation inhibition; D54 ERlucT glycosylation luciferase reporter, 24 h; percent of 100 nM tunicamycin response; reporter increase, % at 12.5 µM; 360,000 tested, 0.23% active; AID 588692;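 active means mean luciferase reporter signal, scaled so untreated is 0 and the glycosylation-blocking control 100, at or above a set limit in every replicate; inconclusive means mean reaches the limit but not every replicate does; inactive means mean below the limit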;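 further: luciferase carries N-glycosylation sites so blocking glycosylation raises the light; 0% = median of neutral control wells and 100% = median of 100 nM tunicamycin wells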
* hit, by the source's call.

`CCc1ccc2nc(N3CCN(C(=O)C(C)(C)C)CC3)sc2c1` gave MITF TRPM1 inh -57, Wnt bcat act 17, MITF TRPM1 HTS 65, PfHsp90 set2 19, NSD2 HMT inh -3 and N-glyco inh -3.
COc1ccc(/C=N/Nc2ccccn2)cc1OC was read as MITF TRPM1 inh -70, Wnt bcat act 0, PfHsp90 set2 18, NSD2 HMT inh 7 and N-glyco inh 0.
`COCCn1c(C)cc(/C=C2/SC(=O)N(C(C)C(=O)OC)C2=O)c1C` (stereo unspecified) gave MITF TRPM1 inh -100, Wnt bcat act -2, MITF TRPM1 HTS 97*, PfHsp90 set2 2, NSD2 HMT inh 4 and N-glyco inh -9.
Screening Cc1cc(N2CCN(C)CC2)ccc1NC(=O)c1c2c(nc3ccccc13)CCN(Cc1ccccc1)C2 returned MITF TRPM1 inh 87*, MITF TRPM1 HTS -88, PfHsp90 set2 15, NSD2 HMT inh 21 and N-glyco inh -16.
c1ccc2c(c1)nc(N1CCOCC1)c1c3ccccc3[nH]c21 was read as MITF TRPM1 inh 4, Wnt bcat act 2, MITF TRPM1 HTS -5, PfHsp90 set2 -10, NSD2 HMT inh -8 and N-glyco inh 39*.
For Cn1c(SCC(=O)N/N=C/c2ccc([N+](=O)[O-])s2)nnc1-c1ccc(Cl)cc1 the results were MITF TRPM1 inh 27, MITF TRPM1 HTS -28, PfHsp90 set2 105*, NSD2 HMT inh 11 and N-glyco inh 11.
Screening Cc1ccc2nc3sc(C(=O)N4CCN(C)CC4)cc3cc2c1 returned NSD2 HMT inh -1.
CCc1ccc(NC(=O)NC2CCCCCCC2)cc1 was read as MITF TRPM1 inh -95, Wnt bcat act 19, MITF TRPM1 HTS 95*, PfHsp90 set2 15, NSD2 HMT inh -1 and N-glyco inh -7.
For COc1ccc(CCCc2n[nH]c(=S)o2)cc1C the results were MITF TRPM1 inh 4, Wnt bcat act 3, MITF TRPM1 HTS -6, NSD2 HMT inh 1 and N-glyco inh 1.
Screening CC(C)(C)c1ccc(C(=O)CS(=O)(=O)c2ccccc2)cc1 returned MITF TRPM1 inh -101, MITF TRPM1 HTS 108*, PfHsp90 set2 -15, NSD2 HMT inh -2 and N-glyco inh -10.
For CCC1(C(N)=O)CC2C=CC1C2 (stereo unspecified) the results were MITF TRPM1 inh -7, Wnt bcat act -3, MITF TRPM1 HTS 8, PfHsp90 set2 -11, NSD2 HMT inh 2 and N-glyco inh 2.
Screening Cc1cc(=O)[nH]c(SCC(=O)Nc2ccc(Cl)cc2)n1 returned NSD2 HMT inh 2.
`COc1ccc(/C(CC2OC(=O)c3ccccc32)=N\NC(N)=O)cc1` (stereo unspecified) gave MITF TRPM1 inh 4, Wnt bcat act 2, MITF TRPM1 HTS -5, PfHsp90 set2 -3, NSD2 HMT inh -1 and N-glyco inh 2.
For O=C(NCCc1ccccc1)C(c1cccs1)N(C(=O)c1csnn1)C1CC1 (stereo unspecified) the results were MITF TRPM1 inh -4, Wnt bcat act -4, MITF TRPM1 HTS 7, PfHsp90 set2 -3, NSD2 HMT inh -1 and N-glyco inh 1.
Cc1cc(C)c(OCCN2C(=O)NC(C)(C)C2=O)c(Cl)c1 was read as MITF TRPM1 inh -1, Wnt bcat act -6, MITF TRPM1 HTS -4, PfHsp90 set2 17, NSD2 HMT inh 1 and N-glyco inh 1.
`O=C(OCC#CCSc1nnc(-c2cccc3ccccc23)o1)C1CC1` gave NSD2 HMT inh -3.
`Cc1cc(C(=O)OCC(=O)NC2CCCC(C)C2C)c(C)o1` (stereo unspecified) gave MITF TRPM1 inh 3, Wnt bcat act -3, MITF TRPM1 HTS -2, PfHsp90 set2 19, NSD2 HMT inh 0 and N-glyco inh 2.
For O=P(c1ccccc1)(c1ccccc1)C(O)c1ccc(Br)cc1 (stereo unspecified) the results were MITF TRPM1 inh 3, Wnt bcat act -1, MITF TRPM1 HTS -3, PfHsp90 set2 1, NSD2 HMT inh 13 and N-glyco inh 0.
O=C(CSC1CCc2ccccc21)NNC(=O)Nc1ccc(Cl)cc1 (stereo unspecified) was read as Wnt bcat act 38* and NSD2 HMT inh 0.
Screening Nc1ccc(-c2nc3ncccc3o2)c(Cl)c1 returned MITF TRPM1 inh -35, Wnt bcat act 42*, MITF TRPM1 HTS 43, PfHsp90 set2 2, NSD2 HMT inh -4 and N-glyco inh -5.
For c1ccc2c(-c3nc4ccccc4[nH]3)cccc2c1 the results were Wnt bcat act -3, NSD2 HMT inh -2 and N-glyco inh 28*.

From PubChem BioAssay
